Laboratory results taken from PubChem BioAssay AID1508622 (National Center for Advancing Translational Sciences (NCATS), 2021).
Activity calls are given as the source filed them. Entries that show only a call come without a potency. Calls come from the whole dose curve; as a rule, active = well fitted activation curve with a large enough effect; inconclusive = small, poorly fitted or top-dose-only effect; inactive = no such curve, though single readings can be large or run the other way.

Experiment: Confirmatory qHTS for Identification of Small Molecule Activators of Huntingtin-Antisense Promoter Activity
Conditions: HEK293 HTT-AS promoter firefly luciferase reporter, 24 h; series mostly up to 57.5 µM
Method in brief: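 HEK293 luciferase reporter cells, 2,500/well, cultured 24 h, then exposed to compounds at up to 57.5 uM final for 24 h at 37C. Firefly luciferase luminescence read; normalized to vehicle (0%) and zero RLU (-100%).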
Potency is the fitted concentration of half-maximal effect.

SMILES | Potency
COc1ccc(C2C=C(c3ccc(Br)cc3)Nc3nnnn32)c(OC)c1 (centres undefined) | inactive
CCc1ccc(CN(Cc2ccco2)C(=O)COc2ccccc2Cl)cc1 | inactive
COc1ccc(-c2noc(N3CCN(c4cccc(C)c4C)CC3)n2)cc1OC | inactive
CC(C)c1ccc(CNC(=O)c2ccc(N3CCCC3)c(NC(=O)NCc3ccc(F)cc3)c2)cc1 | inactive
O=C(Nc1ccc(F)cc1F)c1ccc2c(c1)CCN2S(=O)(=O)c1ccc(Cl)cc1 | inactive
COc1ccc(NC(=O)Cc2csc(COc3cccc(C)c3)n2)cc1OC | inactive
CSc1ccc(CCNC(=O)c2ccc(CS(=O)(=O)c3ccc(Br)cc3)o2)cc1 | inactive
CCc1ccc(NC(=O)c2ccc(F)c(S(=O)(=O)N3CCc4ccccc4C3)c2)cc1 | inactive
CC(C)c1ccc(NC(=O)CSC2=Nc3ccccc3C3=NC(CCC(=O)NCc4ccc(F)cc4)C(=O)N23)cc1 (centres undefined) | inactive
CCOc1ccc(N(Cc2ccccc2)C(=O)c2nc(SC)ncc2Cl)cc1 | inactive
CCOc1ccc(NS(=O)(=O)c2ccc(-c3cc(C)no3)s2)cc1 | inactive
CCc1c(C)sc2c1CCN(Cc1ccccc1F)C2c1ccccc1 (centres undefined) | inactive
COc1ccc2nc(N3CCN(C(=O)CS(=O)(=O)c4ccc(C)cc4)CC3)sc2c1 | inactive
COc1ccc(N2CCN(C(=O)c3ccc4c(=O)n(CCc5ccc(OC)c(OC)c5)c(=O)[nH]c4c3)CC2)cc1 | inactive
OCCCn1c(-c2ccc(F)cc2)csc1=Nc1ccc(F)cc1 | inactive
CCCCN1C(C(=O)c2ccccc2)=C(OC(C)=O)c2ccccc2S1(=O)=O | inactive
O=C(COCc1cc(-c2ccc3c(c2)OCO3)on1)N1CCN(c2cccc(C(F)(F)F)c2)CC1 | inactive
COc1ccc(CCNC(=O)c2ccc3c(c2)N(Cc2ccc(F)cc2)CCS3)cc1OC | inactive
Cc1oc(-c2ccc(C(=O)Nc3cccc(C(F)(F)F)c3)cc2)nc1CSc1ccccc1 | inactive
CN(C)Cc1ccc(-c2nc3cccc4c3n2CCNC4=O)cc1 | 30.1 µM (active)
O=S(=O)(NCc1ccc(Cl)cc1)c1ccc(N2CCCCS2(=O)=O)cc1 | inactive
CCSc1ncc(Cl)c(C(=O)Nc2ccc(S(=O)(=O)N3CCC(C)CC3)cc2)n1 | inactive
Cc1ccc(-c2onc(C)c2C)cc1S(=O)(=O)N1CCC(C)CC1 | inactive
Cc1ccc(NC(=O)c2c(NC(=O)C(F)(F)F)sc3c2CCCCC3)cc1 | inactive
